Measurements taken from PubChem BioAssay (NCI).
About 83,000 compounds went through this panel and 20% of them were active in at least one assay; those are over-represented in the sample as a whole.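 A percent growth of 40 corresponds to 60% growth inhibition; 0 means no net growth; -100 means all cells died. Active threshold: below 10.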

Experiments:
Test in all cases: NCI-60 one-dose screen, 48 h (100 = growth as untreated, 0 = no growth, -100 = all killed)
[1] = test system: HOP-92 NSCLC; conditions: 10 µM unless noted
[2] = test system: COLO 205 colon; conditions: 10 µM
[3] = test system: MALME-3M melanoma; conditions: 10 µM unless noted
[4] = test system: LOX IMVI melanoma; conditions: 10 µM unless noted
[5] = test system: SN12C renal; conditions: 10 µM unless noted
[6] = test system: TK-10 renal; conditions: 10 µM unless noted
[7] = test system: CAKI-1 renal; conditions: 10 µM unless noted
[8] = test system: SR leukemia; conditions: 10 µM
[9] = test system: RPMI-8226 leukemia; conditions: 10 µM unless noted
[10] = test system: OVCAR-4 ovarian; conditions: 10 µM unless noted
[11] = test system: BT-549 breast; conditions: 10 µM
[12] = test system: HCC-2998 colon; conditions: 10 µM unless noted
[13] = test system: SF-295 CNS; conditions: 10 µM unless noted
[14] = test system: SNB-19 CNS; conditions: 10 µM unless noted
[15] = test system: SK-MEL-28 melanoma; conditions: 10 µM unless noted
[16] = test system: EKVX NSCLC; conditions: 10 µM unless noted
[17] = test system: CCRF-CEM leukemia; conditions: 10 µM unless noted
[18] = test system: IGROV1 ovarian; conditions: 10 µM
[19] = test system: NCI-H522 lung; conditions: 10 µM unless noted

Measured: growth

O=C(O)c1cccc(CCl)c1
inactive: [1] 84.3% | [2] 106% | [3] 110% | [4] 95.8% | [5] 107% | [6] 97.5% | [7] 106% | [8] 89.5% | [9] 105% | [10] 105% | [11] 96.6% | [12] 112%

CC(C)CCC1(CCO)C(=O)NC(=S)NC1=O
inactive: [1] 89.5% | [2] 107% | [13] 103% | [14] 105% | [15] 116% | [16] 105% | [5] 100% | [6] 114% | [7] 102% | [17] 115% | [8] 114% | [18] 116% | [12] 107%

O=CN1N=C(c2ccc3c(c2)OCO3)CC1c1sc(N(CCCl)CCCl)nc1Cl (stereo unspecified)
inactive: [19] 74.7% | [2] 104% | [3] 106% | [13] 104% | [14] 91% | [4] 100% | [15] 101% | [16] 97.9% | [5] 94.8% | [6] 95.3% | [7] 82.1% | [17] 92.1% | [8] 87.6% | [18] 93.2% | [12] 106%

O=CN1N=C(c2ccccc2)CC1c1sc(N(CCCl)CCCl)nc1Cl (stereo unspecified)
inactive: [19] 70.8% | [2] 95.5% | [3] 111% | [13] 94.8% | [14] 90.9% | [15] 98.7% | [16] 89.5% | [5] 96.1% | [6] 121% | [7] 79.6% | [17] 104% | [8] 91.2% | [10] 96.2% | [18] 96% | [11] 95.3% | [12] 103%
